# Assay outcomes deposited in PubChem BioAssay by National Center for Advancing Translational Sciences (NCATS).
# ATXN viability – Viability Counterscreen for Primary qHTS for Inhibitors of ATXN expression; S2 cells (HEK-293 line with an ATXN2-luciferase reporter) viability, CellTiter-Fluor protease fluorescence, 24 h; Potency, µM (series often up to 56.7 µM), most hits filed as cytotoxic; hit rate 0.49% among 400,000; AID 651635, 2014; further: nearly all actives have a fitted effect of over 40% in size
# GLP-1R agonist – qHTS of GLP-1 Receptor Agonists; HEK293 GLP-1R CRE-luciferase, luminescence, 4-6 h; cells express a hypersensitive GLP-1R form; Potency, µM (titrated, usually from 45.6 µM), most hits filed as activators; hit rate 0.007% among 380,000
# Target sequence (P43220 whole entry, looked up): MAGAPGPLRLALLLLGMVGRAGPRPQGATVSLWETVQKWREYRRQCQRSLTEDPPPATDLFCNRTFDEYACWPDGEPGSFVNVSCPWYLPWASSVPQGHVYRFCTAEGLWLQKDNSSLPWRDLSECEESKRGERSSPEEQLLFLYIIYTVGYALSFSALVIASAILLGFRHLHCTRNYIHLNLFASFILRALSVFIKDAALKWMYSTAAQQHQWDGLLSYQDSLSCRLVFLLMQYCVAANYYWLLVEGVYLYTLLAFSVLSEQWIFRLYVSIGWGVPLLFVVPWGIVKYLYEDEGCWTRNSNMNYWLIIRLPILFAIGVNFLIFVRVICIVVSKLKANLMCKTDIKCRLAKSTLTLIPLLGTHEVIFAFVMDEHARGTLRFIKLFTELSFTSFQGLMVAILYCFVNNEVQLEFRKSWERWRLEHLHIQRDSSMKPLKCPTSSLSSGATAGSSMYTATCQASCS
# HepG2 tox – qHTS for Inhibitors of TGF-b: Cytotox Counterscreen. AID 588856, 2011. HepG2 CAGA-GFP viability, ATP luminescence, 18 h. Potency, µM (titrated, usually from 46.1 µM), hits mostly cytotoxic. hit rate 0.76% among 410,000
#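 HepG2 CAGA-GFP cells (1000/well, DMEM with 1% FBS) received compound, then TGF-beta at 500 pg/mL final, and were incubated 18 hours at 37 degrees C. Viability was read by CellTiter-Glo luminescence. Media-only wells were set as complete cell-killing and DMSO as no toxicity.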
# GLP1R inv ag – qHTS of GLP-1 Receptor Inverse Agonists (Inhibition Mode). Glucagon-like peptide 1 receptor (Homo sapiens), P43220. HEK293 GLP-1R CRE-luciferase, luminescence, 24 h; GLP-1R form is constitutively active. Potency, µM (doses to about 38.3 µM), most hits filed as inhibitors. hit rate 1.6% among 410,000; further: nearly all actives have a fitted effect of over 55% in size
#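 Assay principle: reduced luminescence from a cAMP-responsive reporter in HEK293 cells co-expressing a constitutively active GLP-1R. Conditions: 24 hr compound incubation, 37 deg C, 5% CO2.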
# ATXN2 expr inh – Primary qHTS for Inhibitors of ATXN expression; HEK-293 ATXN2-luciferase reporter, luminescence, 24 h; Potency, µM (doses to about 57 µM), hits mostly inhibitors; hit rate 0.72% among 360,000; AID 1745845, 2022; further: nearly all actives have a fitted effect of over 55% in size
#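 qHTS (up to 57 uM final) was run with 24 h compound exposure of reporter cells at 37 °C. Each well was multiplexed: SteadyGlo luminescence measured ATXN2-luciferase expression after a fluorogenic Gly-Phe-AFC viability readout (25 uM final).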
# TGFb SMAD3 inh – qHTS for Inhibitors of TGF-b. Potency, µM (doses to about 46.1 µM), actives largely listed as inhibitors. hit rate 1.2% among 410,000. HepG2 CAGA-GFP TGF-b/SMAD3 reporter, GFP fluorescence, 18 h; TGF-beta stimulated, 500 pg/mL final; further: nearly all actives have a fitted effect of over 65% in size
#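 Cell-based qHTS in HEPG2 carrying a CAGA-GFP Smad reporter; compounds added before 500 pg/mL final TGF-beta, 18 h incubation at 37 degrees C, GFP fluorescence quantified per cell by imaging cytometry.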
# A number is an active result; - = inactive; ? = inconclusive; . = no result shown; ! = not confirmed by another sample. A selection: hits, their analogues and other compounds. The true share with any hit is near 3.7%. The call rests on the fitted dose curve; in most records, active means well fitted curve in the direction sought with a large enough effect; inconclusive means small, poorly fitted or top-dose-only effect, or another doubt; inactive means no such curve, though single readings can be large; an effect the other way counts as inactive or inconclusive.
SMILES,ATXN viability,GLP-1R agonist,HepG2 tox,GLP1R inv ag,ATXN2 expr inh,TGFb SMAD3 inh
COCCNC(=S)N1CCC(C(=O)c2ccc(Cl)cc2)CC1,-,-,-,?,.,-
COc1ccccc1C(=O)Nc1nnc(S(=O)(=O)N(C)c2ccc(Cl)cc2)s1,.,.,-,-,.,?
Cc1onc(-c2c(F)cccc2Cl)c1C(=O)c1ccccc1O,-,-,5.62µM,?,-,-
CN1CCN(C2=C(Cl)C(=O)c3ccccc3C2=O)CC1,.,-,10µM,?,24µM,?
Clc1ccc2c(N3CCN(CCCN4CCN(c5ccnc6cc(Cl)ccc56)CC4)CC3)ccnc2c1,.,.,.,.,-,.
Cc1cccc(OC2CCN(Cc3nc(CC4CC4)no3)CC2)c1,-,-,-,13µM,-,-
COc1cc(CNCCc2c[nH]c3ccccc23)ccc1OCc1ccccc1F,?,-,13µM,7.9µM,?,?
Cc1ccc(-n2nc3c(N4CCC(C(=O)NCc5ccccc5C)CC4)nnc(C)c3c2C)cc1,?,-,-,?,?,18µM
CN1Cc2cc(C(=O)N3CCC(C4CCNCC4)CC3)ccc2N[C@@H](CC(=O)O)C1=O,-,.,.,.,-,.
Cc1nn(S(=O)(=O)c2ccc(C(C)(C)C)cc2)c(C)c1S(=O)(=O)N1CCCCCC1,-,-,-,-,-,-
Cn1c(=O)n(-c2ccc(C(C)(C)C#N)cc2)c2c3cc(-c4cnc5ccccc5c4)ccc3ncc21,.,.,-,.,?,?
Fc1cccc(/C=C2\CCCC3=C2NC(=S)NC3c2cccc(F)c2)c1 (stereo not drawn),-,-,-,10µM,.,8.9µM
COc1ccc(C(=O)/C=C/C(=O)N(Cc2ccccc2)C(C(=O)NC2CCCCC2)c2ccncc2)c(O)c1 (stereo not drawn),?,-,-,?,-,?
O=C(Nc1ccc(C(=O)N2CCN(c3ccccc3F)CC2)cc1)c1nsc2ccccc12,?,.,-,?,-,-
COc1ccccc1N1CCN(C(=O)C2CCN(S(=O)(=O)Cc3ccccc3)CC2)CC1,-,.,-,?,-,-
Nc1nc2ccccc2n1S(=O)(=O)c1ccc([N+](=O)[O-])cc1,-,-,-,-,-,13µM
Cc1ccc2sc(N(Cc3cccnc3)C(=O)CCS(=O)(=O)c3ccccc3)nc2c1C,.,.,-,-,.,-
CC12CC(NC(=O)N1c1cccc(C(=O)NCc3ccc4c(c3)OCO4)c1)c1cc(Cl)ccc1O2 (stereo not drawn),-,-,-,1.6µM,-,-
CCOC(=O)C1=C(C)N=C2SC(C(=O)OC)=CC(=O)N2C1c1cccc(OC)c1 (stereo not drawn),-,-,-,?,-,-
CCOC(=O)/C(=C/c1c2ccccc2cc2ccccc12)NC(=O)c1ccccc1,-,-,-,4.47µM,-,-
CCN(Cc1ccncc1)Cc1ccc2c(c1)CN(C(=O)c1ccccc1)CCO2,-,.,.,.,.,.
O=C(CCSCc1cnn(-c2ccccc2)c1-n1cccc1)NCc1ccc(Cl)cc1,.,.,-,?,.,15.8µM
CC(=O)c1c(C)oc2c1C(=O)c1ccccc1C2=O,?,-,-,-,?,7.94µM
O=C(CC(c1ccccc1)c1cc(Br)ccc1O)NCC1(c2ccccc2)CCCC1 (stereo not drawn),35.5µM,.,-,?,?,17.8µM
Cc1ccc2c(c1)COc1c3ccc(C(=O)O)cc3nn1-2,-,-,-,1.26µM,7.94µM,-
SMILES,ATXN viability,GLP-1R agonist,HepG2 tox,GLP1R inv ag,ATXN2 expr inh,TGFb SMAD3 inh
COc1ccc(CCC(C)NCCc2ccc(Cl)cc2Cl)cc1 (stereo not drawn),.,-,16µM,10µM,.,?
COC(=O)c1ccc(NC(=O)c2nc(S(=O)(=O)Cc3ccccc3F)ncc2Cl)cc1,.,.,13µM,.,.,6.3µM
OC1(c2ccc3c(c2)CN(Cc2ccco2)CCO3)CCN(c2ccccc2F)CC1,-,.,.,.,.,.
O=C1c2ccc3c4c(ccc(c24)C(=O)N1CCCCO)C(=O)N(CCCCO)C3=O,?,-,3.2µM,?,?,2.5µM
Cc1cccnc1C(c1ccc(F)cc1)N(C)C(=O)C1CCN(CCCOc2ccc(F)cc2)CC1 (stereo not drawn),?,-,-,?,-,-
COC(=O)CNC(c1ccccc1)c1cc(Br)ccc1NC(=O)CCN1CCOCC1 (stereo not drawn),?,-,22µM,?,.,18µM
Cc1occc1C(=O)N/N=C/c1ccc2c(c1)OCO2,-,-,11µM,?,?,-
OCC(O)C[n+]1cccc(Br)c1 (stereo not drawn),.,.,-,.,.,-
CC1CCC(C(C)C)C(OC(=O)Cn2c(-c3ccc(Cl)cc3)[n+](C)c3ccccc32)C1 (stereo not drawn),?,-,11µM,10µM,?,?
OC(COc1ccc(Cl)c2ccccc12)CN1CCN(c2ccccn2)CC1 (stereo not drawn),-,-,-,10µM,-,?
Cc1ccc(-n2[nH]c(=O)c3cccnc32)cc1,-,-,-,-,-,-
O=C(Nc1cccnc1Cl)c1cnn2c1NC(=C1CC1)C=C2C(F)F,.,.,-,.,.,-
CC1(C)CC(C(=O)N2CCOc3ccc(CN4CCC(Oc5cccnc5)CC4)cc3C2)CCO1 (stereo not drawn),-,.,.,.,.,.
O=S(=O)(c1ccccc1F)N1CCN(Cc2cc3c(cc2O)OCO3)CC1,-,-,4µM,-,.,-
Cc1cccc(NS(=O)(=O)c2cccc(C(=O)N3CCN(c4ccccn4)CC3)c2)c1,-,-,-,-,-,?
CC(=O)Nc1ccc2nc(-c3ccccn3)[nH]c2c1,-,-,-,-,-,-
COc1ccccc1C1CN(CCNC(=O)c2ccccc2Cl)Cc2ccccc2O1 (stereo not drawn),-,.,.,.,.,.
COc1ccc(C2Nc3ccccc3C(=O)N2Cc2ccco2)cc1COc1c(C)cccc1C (stereo not drawn),.,.,-,.,.,?
CCN(Cc1ccccc1)S(=O)(=O)c1cc(C(=O)Nc2cc(Cl)cc(Cl)c2)ccc1F,.,.,-,?,.,5.01µM
O=c1cc2oc3cc(O)c(O)cc3c(-c3ccccc3[N+](=O)[O-])c-2cc1O,16µM,-,-,?,.,-
CC(=O)c1ccc(OCc2cc(C(=O)N(C)CCOc3ccc(C)cc3)no2)cc1,-,-,-,10µM,-,?
